About 83,000 compounds went through this panel and 20% of them were active in at least one assay; those are over-represented in the sample as a whole.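 The endpoint reported here, percent growth, reads 100 for growth as untreated, 0 for no net growth and -100 for all cells dead.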 Activity calls are given as the source filed them. Rule for the calls: active = growth percent below 10; inactive = the rest.
These molecules were tested on MDA-MB-435 melanoma (assay: NCI-60 one-dose screen, 48 h (100 = growth as untreated, 0 = no growth, -100 = all killed)). Conditions: 10 µM unless noted.

Row | Structure (SMILES) | growth
1 | CN1CCN(c2nc(C3=C(c4c[nH]c5ccccc45)C(=O)NC3=O)c3ccccc3n2)CC1 | 41.8% (inactive)
2 | COc1cnc2c(c1)C(=O)c1c-2n(CCCn2ccnc2)c(=O)c2cc(Cl)ccc12 | 11% (inactive)
3 | COc1ccc(-c2nocc2-c2cc(OC)c(OC)c(OC)c2)cc1 | -54.4% (active)

These molecules were tested on SW-620 colon in the same assay as above. Conditions: 10 µM unless noted.

Row | Structure (SMILES) | growth
4 | O=C(Nc1ccc(C(=O)Nc2ccc(C3=NCCCN3)cc2)cc1)Nc1ccc(C2=NCCCN2)cc1 | 101% (inactive)
5 | CC(C)C1CCC(C)C(C2(C#N)C(N)=NC(N)=C2C#N)C1=O (stereo unspecified) | 102% (inactive)
6 | O=C(/C=C/c1ccc2c(c1)OCO2)c1c(O)c2ccccc2oc1=O | 128% (inactive)
7 | CCNC(=O)C#Cc1ccc2c(C(=Nc3ccc(CN(C)C)cc3)c3ccccc3)c(O)[nH]c2c1 | 0.412% (active)
8 | CNS(=O)(=O)Nc1nccc(Cc2c(C)c3ccc(Oc4ncccn4)cc3oc2=O)c1F | 29% (inactive)
9 | C[C@@H](NC(=O)c1ncnc(N)c1Cl)c1ncc(C(=O)Nc2cc(C(F)(F)F)c(Cl)cn2)s1 | 56.9% (inactive)
10 | COc1ccc(Nc2ncccc2NC(=O)c2cn(Cc3cccc(Oc4ccccc4)c3)nn2)cc1 | 106% (inactive)
11 | COc1ccc(OC)c(NC2=C(SCCc3ccccc3)C(=O)c3ccccc3C2=O)c1 | 94% (inactive)
12 | O=C(O)c1ccc2c(c1)nc(Nc1cccc(Cl)c1)c1ccncc12 | 6.63% (active)
13 | Cc1nc(Nc2n[nH]c3c2CN(C(=O)N[C@H](CN(C)C)c2ccccc2)C3(C)C)c2sccc2n1 | 1.22% (active)
14 | NC1(C(=O)N[C@@H](CCO)c2ccc(Cl)cc2)CCN(c2ncnc3[nH]ccc23)CC1 | 62.7% (inactive)
15 | COC[C@@H](C)n1c(C2CCOCC2)nc2c1C1C=C(OC)C(c3c(C)noc3C)=CC1N=C2 (stereo partly specified) | 72.1% (inactive)
16 | N#CC1(C#N)C(c2cccs2)NC(c2cccs2)C1(C#N)C#N (stereo unspecified) | 108% (inactive)
17 | Cn1cnc(-c2cc3nccc(Oc4ccc(NC(=S)NC(=O)Cc5ccccc5)cc4F)c3s2)c1 | 76.7% (inactive)
18 | C#Cc1cccc(Nc2ncnc3cc(OC)c(OCCCCCCC(=O)NO)cc23)c1 | -22.6% (active)
19 | CCCCn1c(C)nc2ccc(Nc3nc(N4CCN(C)CC4)nc4nc[nH]c34)cc21 | 91.8% (inactive)
20 | O=C(Cn1ccc2ccccc21)Nc1ccc(-c2nc3ccccc3s2)cc1 | 106% (inactive)
21 | O=C(NOC[C@H](O)CO)c1ccc(F)c(F)c1Nc1ccc(I)cc1F | 18.5% (inactive)
22 | Cc1sc2c(c1C)c(=O)nc1c(-c3nc4ccccc4s3)n[nH]n12 | 104% (inactive)

Row | Structure (SMILES) | growth
23 | CC1(/C=N/NC(N)=S)NC(=O)NC1=O (stereo unspecified) | 106% (inactive)
24 | COC(=O)CNC(=O)[C@@H](OC)[C@@H]1Cc2cc3cc(OC4CC(OC5CC(O)C(O)C(C)O5)C(O)C(C)O4)c(C)c(O)c3c(O)c2C(=O)[C@H]1OC1CC(OC2CC(OC3CC(C)(O)C(O)C(C)O3)C(O)C(C)O2)C(O)C(C)O1 (stereo partly specified) | 12.7% (inactive)
25 | COc1ccc2c(CCC(c3ccccc3)c3ccccc3)c3[n+](cc2c1OC)CCc1cc2c(cc1-3)OCO2 | 11.5% (inactive)
26 | O=C(NC[C@H](O)CO)c1ccncc1Nc1ccc(I)cc1F | 17.4% (inactive)
27 | CC(C)(C)OC(=O)N1CCC(O)[C@@H](O[Si](c2ccccc2)(c2ccccc2)C(C)(C)C)[C@H]1/C=C/c1ccccc1 (stereo partly specified) | 50.9% (inactive)
28 | C1=C\COCc2cc(ccc2OCCN2CCCC2)Nc2nccc(n2)-c2cccc(c2)COC/1 | 3.2% (active)
29 | COc1cccc(Nc2ncnn3ccc(CN4CC[C@@H](N)[C@H](O)C4)c23)c1 | 88.4% (inactive)
30 | C=C1C(=O)O[C@H]2[C@H]1CC/C(C=Nc1c(N)cc(C(F)(F)F)cc1C(F)(F)F)=C\CC[C@@]1(C)O[C@@H]21 | -54.9% (active)
31 | CO[C@H]1C[C@@H]2CC[C@@H](C)[C@@](O)(O2)C(=O)C(=O)N2CCCC[C@H]2C(=O)O[C@H]([C@H](C)C[C@@H]2CC[C@@H](OC(=O)C(C)(CO)CO)[C@H](OC)C2)CC(=O)[C@H](C)/C=C(\C)[C@@H](O)[C@@H](OC)C(=O)[C@H](C)C[C@H](C)\C=C/C=C/C=C/1C | 42.7% (inactive)
32 | N#Cc1ccc(-n2nnc3ccccc32)cc1C#N | 94.4% (inactive)
33 | CCN(CC)CCNc1ccc(N=Nc2cnc3ccccc3c2)c2ccccc12 | -84.4% (active)
34 | O=c1[nH]c(N2CCOCC2)nc2scc(-c3ccccc3)c12 | 110% (inactive)
35 | CSc1nc2ncncc2[nH]1 | 106% (inactive)
36 | CN1CCC(CNc2ccc3ncc(-c4cccc(OC(F)(F)F)c4)n3n2)CC1 | -61.9% (active)
37 | Nc1c2c(c(O)c3c1=C(CO)C=N3)=NCCS2 | -76% (active)
38 | COc1cc2nccc(Oc3ccc(NC(=O)Nc4cc(C)on4)c(Cl)c3)c2cc1OC | 10.7% (inactive)
39 | CN1CCN(c2nc(C3=C(c4c[nH]c5ccccc45)C(=O)NC3=O)c3ccccc3n2)CC1 | 48.4% (inactive)
40 | COc1cnc2c(c1)C(=O)c1c-2n(CCCn2ccnc2)c(=O)c2cc(Cl)ccc12 | 20.1% (inactive)
41 | COc1ccc(-c2nocc2-c2cc(OC)c(OC)c(OC)c2)cc1 | 21.4% (inactive)

Source: PubChem BioAssay (NCI)
